Screening data deposited in PubChem BioAssay by National Center for Advancing Translational Sciences (NCATS).
Only some compounds are listed: those with a hit (about 19% of all), similar ones and a draw of the others.
RORg inh: qHTS for inhibitors of ROR gamma transcriptional activity | Drosophila S2 Gal4-RORgamma UAS-luciferase reporter, 20 h | Potency, µM (highest dose often 53.6 µM), inactives show top-dose activity change, negative = inhibition, most hits filed as inhibitors | 310,000 compounds, 5.4% hits | AID 2551, 2010 | Nuclear receptor ROR-gamma (Mus musculus), P51450; further: nearly all actives have a fitted effect of over 60% in size
Target sequence (P51450 whole entry, looked up, the tested form may be a part): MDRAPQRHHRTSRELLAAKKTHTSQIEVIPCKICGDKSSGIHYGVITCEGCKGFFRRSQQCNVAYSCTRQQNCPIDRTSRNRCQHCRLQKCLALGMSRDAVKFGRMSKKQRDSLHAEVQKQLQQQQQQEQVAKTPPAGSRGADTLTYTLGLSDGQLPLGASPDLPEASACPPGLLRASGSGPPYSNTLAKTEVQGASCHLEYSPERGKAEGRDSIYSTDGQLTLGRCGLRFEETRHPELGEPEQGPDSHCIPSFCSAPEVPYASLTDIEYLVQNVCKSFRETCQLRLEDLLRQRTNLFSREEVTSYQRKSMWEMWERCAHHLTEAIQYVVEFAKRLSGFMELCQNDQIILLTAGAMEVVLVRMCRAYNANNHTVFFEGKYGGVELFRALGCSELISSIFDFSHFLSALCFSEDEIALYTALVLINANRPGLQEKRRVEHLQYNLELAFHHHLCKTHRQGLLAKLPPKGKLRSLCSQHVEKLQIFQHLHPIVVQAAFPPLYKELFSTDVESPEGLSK
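Using a luciferase readout, inhibitors were identified by reduced reporter activity in Drosophila cells coexpressing a copper-inducible Gal4–ROR gamma fusion and UAS-driven Photinus luciferase, incubated 20 hr after 700 uM copper sulfate.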
VP16 counter: VP16 counterscreen qHTS for inhibitors of ROR gamma transcriptional activity; 310,000 compounds, 3.5% hits; Drosophila S2 Gal4-VP16 UAS-luciferase, luminescence, 20 h; Potency, µM (titrated, usually from 53.6 µM), without a hit: at the highest dose activity, negative = inhibition, most hits filed as inhibitors; AID 2546, 2010;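 further: Gal4-VP16 expression switched on by copper sulfate through the metallothionein promoter; nearly all actives have a fitted effect of over 50% in size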
DT40 TDP1 no CPT: qHTS for Inhibitors of human tyrosyl-DNA phosphodiesterase 1 (TDP1): qHTS in cells in absence of CPT; DT40 Tdp1-/- hTDP1 cells, no CPT, ATP luminescence, 48 h; Potency, µM (top dose mostly 46.2 µM), inactives show at the highest dose activity change, negative = growth inhibition, hits mostly inhibitors; 420,000 compounds, 15% hits; further: nearly all actives have a fitted effect of over 55% in size
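Cells were dispensed at 400 per well, compounds added by pin tool, plates incubated ≥48 hr at 37 °C, then CellTiter-Glo added for 30 min at room temperature before luminescence reading. Line: DT40 Tdp1-/- complemented with hTDP1; camptothecin omitted.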
TDP1 block: qHTS Assay for Inhibitors of Tyrosyl-DNA Phosphodiesterase (TDP1). 350,000 compounds, 0.28% hits. Potency, µM (series often up to 130 µM), without a hit: at the highest dose activity change, negative = inhibition, actives largely listed as inhibitors. AID 485290, 2010. Tyrosyl-DNA phosphodiesterase 1 (Homo sapiens), Q9NUW8. recombinant TDP1, AlphaScreen DNA substrate cleavage; further: nearly all actives have a fitted effect of over 40% in size
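Compounds were preincubated with Tdp1 (1 nM final) for 15 min at room temperature before substrate (15 nM final) started a 5 min reaction; beads (10 ug/ml final) were then added for 10 min before AlphaScreen detection.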
TDP1 cell CPT: qHTS for Inhibitors of human tyrosyl-DNA phosphodiesterase 1 (TDP1): qHTS in cells in presence of CPT | chicken DT40 Tdp1-/-;hTDP1 cells + 20 nM CPT, ATP luminescence, 48 h | Potency, µM (doses to about 46.2 µM), inactives show top-dose activity change, negative = growth inhibition, hits mostly inhibitors | 420,000 compounds, 12% hits | AID 686979, 2013; further: nearly all actives have a fitted effect of over 55% in size
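Chicken DT40 Tdp1-/- cells complemented with human TDP1, 400 cells/well, exposed to compounds plus 20 nM camptothecin for at least 48 h at 37 C; viability read as ATP content by CellTiter-Glo luminescence.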
* hit, by the source's call; ? = inconclusive; nt = not tested or not shown; [ ] = another dose, or the depositor's remark. The call rests on the fitted dose curve; in most records, active means well fitted curve in the direction sought with a large enough effect; inconclusive means small, poorly fitted or top-dose-only effect, or another doubt; inactive means no such curve, though single readings can be large; an effect the other way counts as inactive or inconclusive. On the % scale 0 is the no-effect control and ±100 the full control effect; potency means the concentration at half of the fitted maximal effect.

SMILES	RORg inh	VP16 counter	DT40 TDP1 no CPT	TDP1 block	TDP1 cell CPT
Cc1cc(C)c(-c2csc(NC(=O)C3=COCCO3)n2)c(C)c1	nt	nt	-76%	nt	?
COc1ccccc1CNC(=O)Nc1cccs1	-8%	?	?	7%	?
CCN1CCN(C(=O)c2ccc3c(c2)c(C)c(C)n3Cc2ccccc2)CC1	-2%	?	-43%	8%	?
CNC(=S)N/N=C/c1c2ccccc2c(Cl)c2ccccc12	4.5µM*	5µM*	5.8µM*	11%	5.8µM*
CCc1nc2ccc(C(=O)Nc3cccc(OCC(=O)N(C)C)c3)cn2c1N(CC)CCN(C)C	nt	nt	9%	nt	10%
Brc1ccc(-c2ccc(/C=N/Nc3nc(N4CCOCC4)nc(N4CCOCC4)n3)o2)cc1	-1%	2%	10µM*	4%	?
O=C(Cc1csc(NC(=O)Nc2cccc(Cl)c2)n1)NCc1cccnc1	nt	nt	?	3%	-23%
CC(=O)Nc1cccc(C(=O)OC(C)C(=O)N2CCc3ccccc32)c1 (centres undefined)	nt	nt	4.1µM*	nt	29µM*
N#Cc1ccc(CSc2nnc(-c3ccccc3)n2Cc2ccco2)cc1	42%	-14%	29µM*	5%	?
CCc1ccc(S(=O)(=O)N(C(=O)c2ccncc2)c2ccc(OC(=O)c3ccncc3)cc2)cc1	17%[10 µM]	-3%	?	0%	?
CCS(=O)(=O)c1ccc(-c2csc(-c3ccccc3)n2)c(Cl)c1Cl	?	3%[0.365 µM]	21µM*	3%	16µM*
O=C(CCCCCCN1C(=O)c2ccccc2C1=O)N1CCC(c2ccccc2)C1 (centres undefined)	54%	?	?	-5%	?
COc1cccc(Cn2c(=O)c(-c3ccc(Cl)cc3)nc3cnc(N4CCOCC4)nc32)c1	1%	-6%	-18%	nt	-29%
O=C1CC/C=C\C[C@@H](CC(=O)N(CCO)Cc2ccccc2)C(=O)N[C@H](Cc2ccccc2)CO1	nt	nt	?	0%	-26%
COc1ccccc1/C=N/Nc1nccnc1Cl	?	10%	-16%	2%	-2%
CC(=O)N1CCOc2cc(S(=O)(=O)Nc3cc(C(F)(F)F)ccc3Cl)c(C)cc21	nt	nt	-16%	0%	-10%
CCOC(=O)c1cnc2c(c(C)nn2C)c1Oc1ccc(Cl)cc1	3%	-8%[0.365 µM]	?	0%	16µM*
CCCOC(=O)c1cc(=O)[nH]c2ccccc12	-5%	-1%	6%	4%	-9%
Cc1ccc2cc(CN(CC3CCCO3)C(=S)Nc3ccccc3)c(=O)[nH]c2c1 (centres undefined)	-9%	-2%	15µM*	4%	?
Cc1cc(N2CCOCC2)nc2ccc(NC(=O)C3CCC(C)CC3)cc12 (centres undefined)	-2%	1%	?	2%	?
CC(C)(C)N1C(=O)[C@H]2[C@@H](c3ccc(Br)cc3)N3C(=O)N(c4cccc(Br)c4)C(=O)[C@@]3(Cc3ccccc3)[C@H]2C1=O	-1%	5%	8.2µM*	nt	?
Cc1cccc(N2C(=O)/C(=C\c3ccc(OC(F)F)cc3)c3ccccc3C2=O)c1	2%	0%	?	8%	?
COc1ccc(-c2nnc(SCC(=O)N(Cc3ccccc3)C(C)(C)C)o2)cc1OC	20%	-16%	13µM*	0%	23µM*
CCN(CC)S(=O)(=O)c1cc(NC(=O)C(C)N(C)CC(=O)Nc2c(C)cccc2C)ccc1C (centres undefined)	9%	28%	18µM*	6%	26µM*
CN(C)c1ccc(N=Nc2ccccc2C(=O)O)cc1	nt	nt	-25%	nt	?
CN(C)c1nc(-c2ccccc2)nnc1C(F)(F)F	1%	5%	9%	1%	4%
Cc1cc(Cl)c(S(=O)(=O)NCc2ccccc2)cc1OCC(N)=O	-12%	-2%	-11%	0%	11%
